Growth data for 8 molecules are collected here from PubChem BioAssay (NCI).

The panel holds about 83,000 compounds, 20% with a hit somewhere; the sample as a whole holds those more often.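 48-hour exposure, single concentration, 96-well plates; percent growth endpoint where 0 means no net growth. Active: below 10.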 Unmarked numbers belong to inactive results. The source made the active and inactive calls.

Test systems include NCI-H23 lung; NCI-H226 lung; NCI-H322M lung; HOP-62 NSCLC; NCI-H460 lung; HOP-92 NSCLC; NCI-H522 lung; A549/ATCC NSCLC; 786-0 renal; COLO 205 colon; DU-145 prostate; K-562 leukemia; MALME-3M melanoma; MDA-MB-231 breast; RXF 393 renal; SF-268 CNS; SF-295 CNS; SF-539 CNS; UACC-257 melanoma; M14 melanoma.
Common to all, as to experiment: NCI-60 one-dose screen, 48 h (100 = growth as untreated, 0 = no growth, -100 = all killed)
What all share (settings): 10 µM unless noted

Regarding `CS(=O)(=O)Nc1cc(-c2ccc3ncnc(Nc4ccc5c(cnn5Cc5cccnc5)c4)c3c2)cnc1Cl`, the growth with NCI-H23 lung is 55.8%; with NCI-H226 lung it was 76.4%; in the experiment on NCI-H322M lung it was 68.7%; with HOP-62 NSCLC, 51.2%; with NCI-H460 lung, 79.8%; with HOP-92 NSCLC, -10% (active). For the same molecule, the growth with NCI-H522 lung was 44.2%; with A549/ATCC NSCLC, 83.7%; in the experiment on 786-0 renal, 62.9%; with COLO 205 colon, 68.3%; in the experiment on DU-145 prostate, 63.4%; in the experiment with K-562 leukemia it was 57.7%. Also, the growth is 5.01% (active) in the experiment on MALME-3M melanoma; 47.6% in the experiment with MDA-MB-231 breast; 44.4% in the experiment on RXF 393 renal; 27.9% with SF-268 CNS; 81.8% in the experiment on SF-295 CNS; 41.4% with SF-539 CNS. Further, the growth in the experiment with UACC-257 melanoma was 64.5%; with M14 melanoma, 41%.

For the molecule `CC(C)=CC(=O)N[C@@H]1CC2CCC3C(CC[C@@]4(C)C3CC[C@@H]4C(C)N(C)C)[C@@]2(C)C[C@@H]1O` (stereo not given in full), the growth was 43.8% in the experiment on NCI-H23 lung; 89.1% with NCI-H226 lung; 104% in the experiment on NCI-H322M lung; 56.4% in the experiment with HOP-62 NSCLC; 32.1% with NCI-H460 lung; 40.6% in the experiment on HOP-92 NSCLC. Moreover, the growth is 83% in the experiment on NCI-H522 lung; 74.5% with A549/ATCC NSCLC; 58.5% in the experiment with 786-0 renal; 14.8% with COLO 205 colon; 74.1% in the experiment on DU-145 prostate; -17.1% (active) in the experiment with K-562 leukemia. Besides, the growth in the experiment on MALME-3M melanoma is 32.3%; with MDA-MB-231 breast it was 74.6%; in the experiment with RXF 393 renal, 20.6%; in the experiment on SF-268 CNS it was 32.3%; in the experiment with SF-295 CNS it was 11.1%; with SF-539 CNS, -19.5% (active). Besides, the growth is 31.2% in the experiment on UACC-257 melanoma and 47.3% in the experiment with M14 melanoma.

Consider `O=C1NC(=O)c2c1c1c3ccccc3[nH]c1c1oc3cc(Br)ccc3c21`, for which the growth in the experiment on NCI-H23 lung was 76.2%; in the experiment with NCI-H226 lung, 58.9%; with NCI-H322M lung, 75.7%; with HOP-62 NSCLC it was 65.9%; in the experiment with NCI-H460 lung, 36.8%; in the experiment on HOP-92 NSCLC, 87.9%. Moreover, the growth is 50.6% with NCI-H522 lung; 84.7% in the experiment with A549/ATCC NSCLC; 81.7% in the experiment with 786-0 renal; 72.3% in the experiment on COLO 205 colon; 90.2% with DU-145 prostate; 55% with K-562 leukemia. In addition, the growth in the experiment on MALME-3M melanoma was 87%; with MDA-MB-231 breast, 80.5%; in the experiment with RXF 393 renal it was 88.1%; with SF-268 CNS, 76.4%; in the experiment with SF-295 CNS it was 52.8%; in the experiment with SF-539 CNS it was 96.9%. The values for the growth in the experiment on UACC-257 melanoma and in the experiment on M14 melanoma were 96.4% and 65.8%, respectively.

On to `Cc1ccc(C(=O)c2ccc(CC(=O)N/N=C/c3ccc(O)cc3O)n2C)cc1`, for which the growth in the experiment with NCI-H23 lung was 42.4%; with NCI-H226 lung it was 65.7%; in the experiment on NCI-H322M lung, 38%; with HOP-62 NSCLC it was 40.6%; with NCI-H460 lung, 21.1%; in the experiment on HOP-92 NSCLC, 83.1%. Further, the growth in the experiment with NCI-H522 lung is 55.5%; with A549/ATCC NSCLC it was 46.6%; with 786-0 renal, 43.4%; in the experiment on COLO 205 colon, 41.8%; in the experiment with DU-145 prostate it was 51.3%; in the experiment on K-562 leukemia, 45%. The growth in the experiment on MALME-3M melanoma was 48.6%; in the experiment on MDA-MB-231 breast, 51.4%; in the experiment with RXF 393 renal, 49.7%; with SF-268 CNS it was 37.3%; with SF-295 CNS, 47.2%; in the experiment on SF-539 CNS, 44.4%. In the experiment with UACC-257 melanoma, the growth is 68.3%.

As to `COC(=O)C1=Nc2ccc(F)cc2/C1=C\c1sc(Nc2ccc(O)cc2)nc1O`, the growth is 73.4% with NCI-H23 lung; 78.2% with NCI-H226 lung; 96.7% in the experiment on NCI-H322M lung; 64.3% in the experiment with HOP-62 NSCLC; 102% in the experiment with NCI-H460 lung; 42.7% with HOP-92 NSCLC. Besides, the growth was 47.4% in the experiment on NCI-H522 lung; 99% in the experiment with A549/ATCC NSCLC; 66.1% in the experiment with 786-0 renal; 101% in the experiment on COLO 205 colon; 93.9% with DU-145 prostate; 23.2% in the experiment on K-562 leukemia. Moreover, the growth with MALME-3M melanoma was 45.9%; with MDA-MB-231 breast, 76.7%; with RXF 393 renal, 43.6%; in the experiment with SF-268 CNS, 59.8%; in the experiment on SF-295 CNS it was 61%; in the experiment with SF-539 CNS, 55.4%. Also, in the experiment with UACC-257 melanoma, the growth was 72.2%.

Regarding `O=C(O)C1CN(c2cccc(Cl)c2)N(c2cccc(Cl)c2)C1=O` (stereo not given), the growth was 89.8% with NCI-H23 lung; 92.8% in the experiment with NCI-H226 lung; 83.9% in the experiment with NCI-H322M lung; 88% in the experiment on HOP-62 NSCLC; 102% in the experiment with NCI-H460 lung; 101% with HOP-92 NSCLC. Besides, the growth in the experiment on NCI-H522 lung was 87.1%; in the experiment with A549/ATCC NSCLC, 105%; in the experiment with 786-0 renal it was 96.5%; with COLO 205 colon, 94.5%; in the experiment with DU-145 prostate it was 96.2%; in the experiment on K-562 leukemia it was 101%. Moreover, the growth was 70.8% in the experiment on MALME-3M melanoma; 85.1% in the experiment with MDA-MB-231 breast; 94.9% in the experiment on RXF 393 renal; 81.7% in the experiment on SF-268 CNS; 95.6% with SF-295 CNS; 100% in the experiment with SF-539 CNS. Besides, the growth in the experiment on UACC-257 melanoma was 99.3%.

`C#Cc1cccc(Nc2nc3ccc([N+](=O)[O-])cc3nc2Nc2cccc(C#C)c2)c1`: the growth in the experiment with NCI-H23 lung is -54.6% (active); in the experiment with NCI-H226 lung, -42.3% (active); in the experiment on NCI-H322M lung, 1.22% (active); in the experiment with HOP-62 NSCLC it was -94.7% (active); with NCI-H460 lung it was -57.6% (active); in the experiment on HOP-92 NSCLC it was -24.9% (active). Besides, the growth in the experiment on NCI-H522 lung is -64% (active); with A549/ATCC NSCLC, -45.7% (active); with 786-0 renal it was -56.7% (active); in the experiment on COLO 205 colon it was -87.3% (active); with DU-145 prostate, -52.4% (active); in the experiment with K-562 leukemia it was -57.5% (active). Besides, the growth in the experiment on MALME-3M melanoma is -29.5% (active); in the experiment on MDA-MB-231 breast, -57% (active); in the experiment on RXF 393 renal it was -56.4% (active); with SF-268 CNS, -51.4% (active); in the experiment with SF-295 CNS, -69.4% (active); in the experiment on SF-539 CNS, -77.4% (active). Moreover, in the experiment on UACC-257 melanoma, the growth is -70.1% (active).

`COC(=O)c1ccc2c(c1)c1c(C)c3ccncc3c(C)c1n2C`: the growth with NCI-H23 lung is 24.1%; in the experiment on NCI-H226 lung, 25%; with NCI-H322M lung, 33.6%; in the experiment with HOP-62 NSCLC it was 24%; in the experiment with NCI-H460 lung, 8.82% (active); with HOP-92 NSCLC, 18.7%. Also, the growth is 6.4% (active) in the experiment on NCI-H522 lung; 7.22% (active) with A549/ATCC NSCLC; 28.5% with 786-0 renal; 2.15% (active) in the experiment with COLO 205 colon; 22.7% in the experiment with DU-145 prostate; 8.47% (active) in the experiment on K-562 leukemia. In addition, the growth with MALME-3M melanoma is 5.36% (active); with MDA-MB-231 breast, 25.1%; with RXF 393 renal, 17.5%; in the experiment with SF-268 CNS, 26.3%; with SF-295 CNS it was 24.1%; in the experiment with SF-539 CNS, 31.9%. In addition, the growth in the experiment with UACC-257 melanoma was 1.45% (active).
